HTT prom inh: inhibits huntingtin promoter activity; HEK293 HTT promoter firefly luciferase reporter, 24 h; Potency, µM (titrated, usually from 57.5 µM), hits mostly inhibitors; 48,000 compounds, 0.93% hits; AID 1508623; also: nearly all actives have a fitted effect of over 50% in size
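HEK293 luciferase promoter-reporter cells (2,500/well) plated 24 h, then compounds added at up to 57.5 uM final for 24 h at 37 °C. Firefly luminescence by Dual-Glo, normalized to vehicle (0%) and zero RLU (-100%).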
NTMT1 inhibitor: blocks human N-terminal methyltransferase 1 activity; NTMT1 MTase-Glo SAH luminescence, purified enzyme; AID 1645870; Potency, µM (series often up to 114 µM), hits mostly inhibitors; 59,000 compounds, 2.5% hits; Q9BV86; also: nearly all actives have a fitted effect of over 65% in size
Target sequence (Q9BV86 whole entry, looked up): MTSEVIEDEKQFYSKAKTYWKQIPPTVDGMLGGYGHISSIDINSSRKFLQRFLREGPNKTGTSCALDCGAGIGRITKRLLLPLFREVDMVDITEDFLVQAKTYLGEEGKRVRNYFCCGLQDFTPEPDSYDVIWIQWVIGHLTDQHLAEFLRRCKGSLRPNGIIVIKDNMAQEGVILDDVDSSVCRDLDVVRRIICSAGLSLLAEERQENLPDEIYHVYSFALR
HTT-AS promoter: activators of huntingtin-antisense promoter activity. AID 1508624. HEK293 HTT-AS promoter firefly luciferase reporter, 24 h; response scale: percent change from vehicle, -100% = no light. Potency, µM (series often up to 57.5 µM), actives largely listed as activators. 48,000 compounds, 0.24% hits; also: nearly all actives have a fitted effect of over 55% in size
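HEK293 Fluc reporter, 2,500 cells/well, 24 h pre-culture; cpds up to 57.5 uM final, 24 h 37 degrees C; Dual-Glo, 10 min RT; normalized vehicle = 0%, zero RLU = -100%.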
Hits are given with their value; ! = not active in a repeat; [ ] = dose if it differs, or a comment. The list is not random: actives were taken first. Their share in the collection is about 2.4%. Calls follow the shape of the dose curve; as a rule, active = well fitted curve in the direction sought with a large enough effect; inconclusive = small, poorly fitted or top-dose-only effect, or another doubt; inactive = no such curve, though single readings can be large; an effect the other way counts as inactive or inconclusive.

Screening O=C(O)c1ccc(O)c2ncc(NC3CCNCC3)cc12 returned NTMT1 inhibitor inactive.
Cc1ccc(CN(C)c2nc(-c3ccccc3C(F)(F)F)nc3ccccc23)cc1 was read as NTMT1 inhibitor inactive.
C/C=C/C(O)C1OC(=O)CC1Nc1ccc(C(=O)O)cc1 (stereo not given) was read as NTMT1 inhibitor inactive.
For CC(=O)N1CCN(CCOc2ccc(C3CCN(C4=Nn5c(nnc5C(F)(F)F)CC4)CC3)cc2)CC1 the results were NTMT1 inhibitor inactive.
Screening C/C=C(\C)C(=O)OC[C@H]1O[C@@H](O[C@H]2[C@@H](O[C@H]3O[C@H](COC(=O)/C(C)=C/C)[C@@H](O)[C@H](O)[C@H]3O[C@@H]3O[C@H](CO)[C@@H](O)[C@H](OC(=O)/C(C)=C/C)[C@H]3O)O[C@H](COC(=O)/C(C)=C/C)[C@@H](O)[C@@H]2O)[C@H](O)[C@@H](O)[C@@H]1O returned NTMT1 inhibitor inactive[12.6 µM].
For CC(C)c1ccccc1-c1ncc(F)c(NCc2ccc(-c3ccn[nH]3)cc2)n1 the results were NTMT1 inhibitor inactive.
Screening CCOC(=O)N1CCC(CN(Cc2ccc(Cl)cc2)Cc2ccc([N+](=O)[O-])s2)C1 (stereo not given) returned NTMT1 inhibitor inactive.
Screening Cc1nn2c(=O)cc(COC(=O)c3cccc(NC(=O)COc4ccccc4C)c3)nc2s1 returned HTT prom inh 3.2µM, NTMT1 inhibitor inactive and HTT-AS promoter inactive.
For NCCCC[C@H](NC(=O)[C@@H](NC(=O)[C@H](Cc1c[nH]c2ccccc12)NC(=O)[C@H](CCCCN)NC(=O)[C@H](CCCCN)NC(=O)[C@H](Cc1c[nH]c2ccccc12)NC(=O)[C@H](Cc1c[nH]c2ccccc12)NC(=O)[C@H](CCCCN)NC(=O)[C@@H](N)CCCCN)C(c1ccccc1)c1ccccc1)C(N)=O the results were NTMT1 inhibitor 22µM.
`CC(C)(C)c1cnc(CSc2cnc(NC(=O)C3CCNCC3)s2)o1` gave HTT prom inh inconclusive, NTMT1 inhibitor 50µM! and HTT-AS promoter inactive.
COC1CC(OC2CCC3(C)C(=CCC4C3C(OC(C)=O)C(OC(=O)/C=C/c3ccccc3)C3(C)C(C(C)O)CCC43O)C2)OC(C)C1OC1CC(OC)C(OC2OC(C)C(OC3OC(CO)C(O)C(O)C3O)C(OC)C2O)C(C)O1 (stereo not given) was read as NTMT1 inhibitor inactive[6.45 µM].
`COc1ccc(C(=O)CN2CCN(S(=O)(=O)c3ccc(C(C)C)cc3)CC2)cc1` gave HTT prom inh inconclusive, NTMT1 inhibitor 56µM and HTT-AS promoter inactive.
For Cc1cc(-c2nnc3n2CCCCC3)c(C)n1-c1ccc(Cl)cc1 the results were NTMT1 inhibitor inactive.
For C/C=C/C=C/C(=O)O[C@@H]1C=C2COC(=O)[C@]2(O)[C@@]2(C)CCCC(C)(C)[C@H]12 the results were NTMT1 inhibitor inactive.
COc1ccc(-c2cc(C(C)=O)c(C)n2CCC(=O)Nc2cc(Cl)ccc2C)cc1 was read as HTT prom inh inactive, NTMT1 inhibitor 89µM and HTT-AS promoter inactive.
COc1ccccc1C(=O)Nc1ccc2c(c1)nc(CN1CCCCC1)n2C was read as HTT prom inh inactive, NTMT1 inhibitor inactive and HTT-AS promoter inactive.
`O=C(CCn1cnc2onc(-c3ccc(F)cc3)c2c1=O)Nc1ccc(F)c(Cl)c1` gave HTT prom inh 22µM, NTMT1 inhibitor inactive and HTT-AS promoter inactive.
Screening O=C(Nc1ccccc1)N1CCN(Cc2ccc3ccccc3n2)CC1 returned NTMT1 inhibitor inactive.
`COc1ccc(-c2cc(C(C)=O)c(C)n2CCC(=O)Nc2ccc(C)c(Cl)c2)cc1` gave HTT prom inh inconclusive, NTMT1 inhibitor inconclusive and HTT-AS promoter inactive.
C=C1[C@H](OC(C)=O)[C@H]2[C@@H](OC(C)=O)C(C)C[C@]2(OC(C)=O)C(=O)[C@H](C)/C=C/C(C)(C)C(=O)[C@H](OC(=O)C(C)C)[C@H]1OC(C)=O (stereo not given in full) was read as NTMT1 inhibitor inactive[12.6 µM].
`Cc1ccc(Sc2ccc(N3CCC(C(=O)Nc4ccc(Cl)cc4)CC3)nn2)cc1` gave HTT prom inh inactive, NTMT1 inhibitor inactive and HTT-AS promoter inactive.
Screening CC(=O)N[C@H]1[C@H](O[C@H]2CC[C@@]3(C)C(CC[C@]4(C)C3CC=C3C5CC(C)(C)CC[C@]5(C(=O)O)[C@H](O[C@@H]5O[C@H](CO)[C@@H](O)[C@H](O)[C@H]5O)C[C@]34C)C2(C)C)O[C@H](CO[C@@H]2OC[C@H](O)[C@H](O)[C@H]2O[C@@H]2OC[C@@H](O)[C@H](O)[C@H]2O)[C@@H](O)[C@@H]1O (stereo not given in full) returned NTMT1 inhibitor inactive[12.6 µM].
Screening Cc1ccc2nc3sc(C(=O)NCCN4CCOCC4)cc3cc2c1 returned NTMT1 inhibitor inactive.
Screening S=C(NCCCc1cnc[nH]1)NCCCN(Cc1ccc(Cl)c(Cl)c1)c1ccccn1 returned NTMT1 inhibitor inactive.
O=C(OCC#CCSc1nnc(-c2ccc3ccccc3c2)o1)c1ccc(F)cc1 was read as NTMT1 inhibitor inactive.
Cc1csc(CNc2ncnc3ccc(-c4ccco4)cc23)c1 was read as NTMT1 inhibitor inactive.
CCCCNc1ncc(C(=O)NCc2ccc(-n3ccnc3)cc2)c(NC2CCC(O)CC2)n1 (stereo not given) was read as NTMT1 inhibitor inactive.
`CC(=O)Oc1ccc2c(c1)CC[C@@H]1[C@@H]2CC[C@]2(C)[C@@H](O)CC[C@@H]12` gave HTT prom inh inactive, NTMT1 inhibitor 25µM and HTT-AS promoter inactive.
Screening Cc1cccc(-n2c(-c3ccco3)nc3c(cnn3-c3ccc(F)cc3)c2=O)c1 returned HTT prom inh 18µM, NTMT1 inhibitor inactive and HTT-AS promoter inactive.
Screening C[C@]12CC[C@@H]3c4ccc(O)cc4CC[C@H]3[C@H]1CC[C@H]2O returned HTT prom inh inactive, NTMT1 inhibitor inconclusive and HTT-AS promoter inactive.
O=c1[nH]sc2cc(Cl)ccc12 was read as HTT prom inh inactive, NTMT1 inhibitor 2.8µM and HTT-AS promoter inconclusive.
For Cc1cc(C)cc(NC(=O)N2CCC(N3CCCCC3)CC2)c1 the results were HTT prom inh inactive, NTMT1 inhibitor 89µM and HTT-AS promoter inactive.
`COc1cc(C)c(C(=O)OC2C(C)OC(OC3CCC(C)C4C3C=C(C)C3/C(C)=C\CC/C(C)=C/C5(C)C=C(C(=O)O)C(C)CC56OC(=O)/C(=C(\O)C34C)C6=O)C(O)C2O)c(OC)c1` (stereo not given) gave NTMT1 inhibitor inactive[12.6 µM].
CCOc1ccc(CCNC(=O)c2cc3sccc3n2Cc2ccccc2)c(F)c1OCC was read as NTMT1 inhibitor inactive.
`CC(O)C1NC(=O)C2CCCN2C1=O` (stereo not given) gave NTMT1 inhibitor inactive.
`CCOC(=O)c1c(-c2ccc(C)o2)csc1NC(=O)CSc1nnnn1-c1ccccc1` gave NTMT1 inhibitor 3.5µM.
Screening N#Cc1cc(NC(=O)Nc2nnc(-c3ccncc3)s2)ccc1Cl returned NTMT1 inhibitor inactive.
`N#Cc1cccc(Nc2ncc(-c3cccc4ccccc34)o2)c1` gave NTMT1 inhibitor inactive.
O=c1c2ccccc2nc2sc(NCc3ccc(Sc4ccccc4)cc3)nn12 was read as NTMT1 inhibitor inactive.
`O=C(c1cc(Cc2n[nH]c(=O)c3ccccc23)ccc1F)N1CCCNCC1` gave NTMT1 inhibitor inactive.
O=C([C@H](Cc1ccc(O[S+](=O)([O-])c2cccc3cccnc23)cc1)N[S+](=O)([O-])c1ccccn1)N1CCN(c2ccccc2)CC1 was read as NTMT1 inhibitor inactive.
Screening O=C(Nc1ccc2oc(-c3cccnc3)nc2c1)c1ccc(-c2ccc(OC(F)(F)F)cc2)o1 returned HTT prom inh inactive, NTMT1 inhibitor 50µM and HTT-AS promoter inactive.
Screening Cn1cc(-c2cc3n(n2)CCC(=O)N3CCCC(=O)NCc2ccc(F)cc2)c2ccccc21 returned HTT prom inh inactive, NTMT1 inhibitor inactive and HTT-AS promoter inactive.
CCc1nn2c(=O)cc(COC(=O)c3ccccc3)nc2s1 was read as HTT prom inh inactive, NTMT1 inhibitor inactive and HTT-AS promoter 4µM.

Source: PubChem BioAssay
